# Assay results taken from the supplement of paper PMC11732987, “Enantioselective OTUD7B fragment discovery through chemoproteomics screening and high-throughput optimisation” (Communications Chemistry, 2025).
# A number with no mark means an inactive call.
# How the values were obtained:
# Experiment in all cases: log2 ratio of Biotin-Ahx-Ub-VS probe labelling (fragment/DMSO); higher = less target engagement (more negative = stronger competition), active = hit call of the paper (q ≤ 0.05, log2 ratio ≤ -1)
# Conditions in all cases: compound concentration: 200 uM; treatment time: 3 h
# [1] = target: T1, OTUD6B (UniProt Q8N6M0)
# T1 sequence (whole entry): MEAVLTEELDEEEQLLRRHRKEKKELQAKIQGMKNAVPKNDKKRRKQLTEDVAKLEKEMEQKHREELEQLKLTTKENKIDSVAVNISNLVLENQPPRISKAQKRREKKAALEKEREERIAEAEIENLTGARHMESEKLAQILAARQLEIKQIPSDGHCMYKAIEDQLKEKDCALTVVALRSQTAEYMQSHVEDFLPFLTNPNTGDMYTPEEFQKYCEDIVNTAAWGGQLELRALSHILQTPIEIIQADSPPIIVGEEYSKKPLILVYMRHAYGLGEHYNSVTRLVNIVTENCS
# Summary of the method: (§1)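 Each value is an average log2 ratio of fragment to vehicle, tested by unpaired t-test. The underlying Spectronaut label-free quantities were global-median-normalised, and only proteins with ≥2 unique peptides were included. Triplicate HEK293T lysate samples (495 µg) were exposed to fragment at 200 µM or vehicle for 3 h, then to Biotin-Ahx-Ub-VS at 0.5 µM final for 1 h, before NeutrAvidin enrichment of labelled DUBs, LysC and trypsin digestion, and diaPASEF LC-MS/MS.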
# [2] = target: T2, OTUD7B (UniProt Q6GQQ9)
# T2 sequence (whole entry): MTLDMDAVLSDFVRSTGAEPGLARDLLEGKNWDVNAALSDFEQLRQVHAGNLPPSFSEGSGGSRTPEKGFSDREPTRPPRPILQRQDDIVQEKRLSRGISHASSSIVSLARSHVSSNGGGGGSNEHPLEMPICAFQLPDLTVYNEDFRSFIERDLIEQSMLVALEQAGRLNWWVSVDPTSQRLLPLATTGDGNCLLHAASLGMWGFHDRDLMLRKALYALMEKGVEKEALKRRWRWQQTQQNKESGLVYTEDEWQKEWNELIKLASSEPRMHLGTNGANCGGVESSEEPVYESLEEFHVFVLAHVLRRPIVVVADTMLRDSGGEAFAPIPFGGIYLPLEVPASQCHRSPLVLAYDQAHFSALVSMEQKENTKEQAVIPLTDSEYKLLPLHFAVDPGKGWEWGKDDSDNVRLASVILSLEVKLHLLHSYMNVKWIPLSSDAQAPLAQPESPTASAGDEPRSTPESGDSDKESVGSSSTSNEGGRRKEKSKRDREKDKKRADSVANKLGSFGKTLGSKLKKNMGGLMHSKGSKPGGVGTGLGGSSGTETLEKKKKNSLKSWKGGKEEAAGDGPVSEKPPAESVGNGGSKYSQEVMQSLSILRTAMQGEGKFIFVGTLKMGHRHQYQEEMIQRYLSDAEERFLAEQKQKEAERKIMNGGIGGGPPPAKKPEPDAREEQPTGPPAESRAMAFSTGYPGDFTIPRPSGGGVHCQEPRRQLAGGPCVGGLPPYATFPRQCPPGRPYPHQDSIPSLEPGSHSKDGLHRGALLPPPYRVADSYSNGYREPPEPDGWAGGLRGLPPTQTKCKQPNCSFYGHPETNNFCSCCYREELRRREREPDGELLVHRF
# Summary of the method: as §1
# [3] = target: PRPF8 (UniProt Q6P2Q9)
# Summary of the method: as §1
# [4] = target: T3, PSMD7 (UniProt P51665)
# T3 sequence (whole entry): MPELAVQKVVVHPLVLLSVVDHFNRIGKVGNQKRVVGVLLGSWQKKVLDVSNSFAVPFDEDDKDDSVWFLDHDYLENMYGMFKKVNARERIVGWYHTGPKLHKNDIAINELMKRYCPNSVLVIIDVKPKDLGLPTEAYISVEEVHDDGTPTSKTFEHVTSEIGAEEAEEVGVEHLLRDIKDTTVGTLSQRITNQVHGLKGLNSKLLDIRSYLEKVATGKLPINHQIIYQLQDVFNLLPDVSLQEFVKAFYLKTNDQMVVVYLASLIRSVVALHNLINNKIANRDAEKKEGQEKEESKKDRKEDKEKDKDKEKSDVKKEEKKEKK
# Summary of the method: as §1
# [5] = target: UCHL1 (UniProt P09936)
# Summary of the method: as §1
# [6] = target: T4, UCHL3 (UniProt P15374)
# T4 sequence (whole entry): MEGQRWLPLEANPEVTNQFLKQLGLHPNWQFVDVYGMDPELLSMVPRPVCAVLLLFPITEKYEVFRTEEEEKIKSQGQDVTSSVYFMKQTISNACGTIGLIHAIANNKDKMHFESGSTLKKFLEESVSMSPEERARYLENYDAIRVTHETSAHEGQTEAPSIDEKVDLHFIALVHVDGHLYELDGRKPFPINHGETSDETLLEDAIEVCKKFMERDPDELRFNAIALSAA
# Summary of the method: as §1
# [7] = target: T5, UCHL5 (UniProt Q9Y5K5)
# T5 sequence (whole entry): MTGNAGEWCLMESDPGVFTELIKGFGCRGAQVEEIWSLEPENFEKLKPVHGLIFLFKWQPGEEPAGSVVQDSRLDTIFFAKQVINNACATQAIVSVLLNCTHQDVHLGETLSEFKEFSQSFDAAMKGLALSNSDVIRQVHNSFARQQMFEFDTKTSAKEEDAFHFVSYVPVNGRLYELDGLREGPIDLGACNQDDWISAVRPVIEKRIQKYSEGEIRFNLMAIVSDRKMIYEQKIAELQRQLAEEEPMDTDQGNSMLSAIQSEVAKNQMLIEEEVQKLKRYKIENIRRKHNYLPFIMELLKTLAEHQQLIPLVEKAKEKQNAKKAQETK
# Summary of the method: as §1
# [8] = target: USP10 (UniProt Q14694)
# Summary of the method: as §1
# [9] = target: T6, USP15 (UniProt Q9Y4E8)
# T6 sequence (whole entry): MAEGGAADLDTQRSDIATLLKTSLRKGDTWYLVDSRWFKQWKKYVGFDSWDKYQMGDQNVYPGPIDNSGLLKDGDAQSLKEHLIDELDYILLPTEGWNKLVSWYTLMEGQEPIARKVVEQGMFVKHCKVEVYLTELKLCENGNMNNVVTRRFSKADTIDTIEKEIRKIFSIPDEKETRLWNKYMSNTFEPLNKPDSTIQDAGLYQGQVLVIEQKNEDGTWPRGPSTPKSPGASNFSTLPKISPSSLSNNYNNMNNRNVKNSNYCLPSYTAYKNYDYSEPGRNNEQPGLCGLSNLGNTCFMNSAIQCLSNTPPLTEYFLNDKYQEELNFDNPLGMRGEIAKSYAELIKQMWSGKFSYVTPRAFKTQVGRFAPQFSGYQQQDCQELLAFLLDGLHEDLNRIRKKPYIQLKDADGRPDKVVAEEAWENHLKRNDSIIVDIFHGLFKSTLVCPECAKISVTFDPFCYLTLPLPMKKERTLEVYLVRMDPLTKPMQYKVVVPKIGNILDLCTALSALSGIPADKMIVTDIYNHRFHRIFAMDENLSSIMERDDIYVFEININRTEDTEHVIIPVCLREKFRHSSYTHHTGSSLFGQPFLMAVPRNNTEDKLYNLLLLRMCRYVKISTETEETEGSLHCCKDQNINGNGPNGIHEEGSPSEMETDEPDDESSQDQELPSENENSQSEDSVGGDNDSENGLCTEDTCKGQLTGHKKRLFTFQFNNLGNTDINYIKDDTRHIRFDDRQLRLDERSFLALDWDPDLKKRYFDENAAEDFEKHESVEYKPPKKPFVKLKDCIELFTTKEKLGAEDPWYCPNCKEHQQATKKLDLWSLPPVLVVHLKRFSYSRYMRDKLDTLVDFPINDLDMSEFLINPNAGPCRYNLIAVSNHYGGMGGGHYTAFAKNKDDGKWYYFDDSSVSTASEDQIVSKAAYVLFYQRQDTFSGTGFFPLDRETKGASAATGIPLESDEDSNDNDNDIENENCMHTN
# Summary of the method: as §1
# [10] = target: USP16 (UniProt Q9Y5T5)
# Summary of the method: as §1
# USP10, sequence (Q14694 whole entry): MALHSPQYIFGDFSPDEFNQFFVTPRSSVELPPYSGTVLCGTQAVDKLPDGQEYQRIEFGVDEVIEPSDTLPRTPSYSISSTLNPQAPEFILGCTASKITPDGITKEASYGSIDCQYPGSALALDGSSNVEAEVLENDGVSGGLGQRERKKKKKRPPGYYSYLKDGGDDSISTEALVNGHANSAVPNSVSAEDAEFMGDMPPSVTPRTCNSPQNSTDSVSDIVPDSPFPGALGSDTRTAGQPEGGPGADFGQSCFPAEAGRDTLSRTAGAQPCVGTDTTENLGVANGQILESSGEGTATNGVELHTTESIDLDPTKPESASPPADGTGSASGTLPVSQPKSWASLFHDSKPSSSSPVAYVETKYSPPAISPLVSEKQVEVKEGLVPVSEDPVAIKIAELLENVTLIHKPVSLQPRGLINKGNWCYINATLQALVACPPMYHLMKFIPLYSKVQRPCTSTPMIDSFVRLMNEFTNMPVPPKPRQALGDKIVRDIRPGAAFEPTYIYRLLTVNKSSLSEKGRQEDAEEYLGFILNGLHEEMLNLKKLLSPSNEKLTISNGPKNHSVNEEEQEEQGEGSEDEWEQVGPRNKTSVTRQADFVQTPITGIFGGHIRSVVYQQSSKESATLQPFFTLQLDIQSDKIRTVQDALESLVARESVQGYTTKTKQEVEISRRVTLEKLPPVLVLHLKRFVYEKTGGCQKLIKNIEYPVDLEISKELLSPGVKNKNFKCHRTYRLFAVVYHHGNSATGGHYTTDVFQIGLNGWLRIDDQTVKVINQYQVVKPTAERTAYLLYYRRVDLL
# USP16, sequence (Q9Y5T5 whole entry, looked up): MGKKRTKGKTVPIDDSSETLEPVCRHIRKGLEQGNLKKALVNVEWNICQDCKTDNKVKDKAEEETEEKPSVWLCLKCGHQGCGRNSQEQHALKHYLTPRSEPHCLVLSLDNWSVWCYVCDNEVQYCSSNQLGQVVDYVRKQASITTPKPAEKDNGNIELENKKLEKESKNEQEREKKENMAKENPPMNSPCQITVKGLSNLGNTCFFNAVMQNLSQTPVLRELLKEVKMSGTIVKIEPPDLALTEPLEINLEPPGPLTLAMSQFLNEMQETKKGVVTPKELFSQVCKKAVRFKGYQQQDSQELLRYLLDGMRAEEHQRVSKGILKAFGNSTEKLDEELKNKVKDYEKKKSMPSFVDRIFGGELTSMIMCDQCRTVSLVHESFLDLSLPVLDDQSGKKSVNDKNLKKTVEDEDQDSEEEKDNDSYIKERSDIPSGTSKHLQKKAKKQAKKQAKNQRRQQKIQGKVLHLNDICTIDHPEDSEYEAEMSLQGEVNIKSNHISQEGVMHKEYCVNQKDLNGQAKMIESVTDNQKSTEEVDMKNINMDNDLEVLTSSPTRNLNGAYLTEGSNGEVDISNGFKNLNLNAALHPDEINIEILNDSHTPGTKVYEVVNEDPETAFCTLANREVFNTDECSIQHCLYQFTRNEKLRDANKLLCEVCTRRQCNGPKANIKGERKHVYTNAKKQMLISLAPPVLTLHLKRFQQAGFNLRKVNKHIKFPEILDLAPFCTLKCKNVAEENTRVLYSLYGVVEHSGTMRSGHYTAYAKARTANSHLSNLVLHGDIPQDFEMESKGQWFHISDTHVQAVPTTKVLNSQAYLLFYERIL
# UCHL1, sequence (P09936 whole entry, looked up): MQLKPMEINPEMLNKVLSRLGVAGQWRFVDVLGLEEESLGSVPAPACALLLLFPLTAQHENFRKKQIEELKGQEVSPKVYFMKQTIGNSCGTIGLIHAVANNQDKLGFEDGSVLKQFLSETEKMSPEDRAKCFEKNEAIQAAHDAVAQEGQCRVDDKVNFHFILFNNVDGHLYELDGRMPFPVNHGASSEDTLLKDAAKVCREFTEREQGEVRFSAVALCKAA
compound,measurement,setting,value
O=C(CCl)NCc1ccc(N2CCOCC2)c(F)c1,log2 ratio of Biotin-Ahx-Ub-VS probe labelling,[1],0.111
same,log2 ratio of Biotin-Ahx-Ub-VS probe labelling,[2],-0.497
same,log2 ratio of Biotin-Ahx-Ub-VS probe labelling,[3],-0.0572
same,log2 ratio of Biotin-Ahx-Ub-VS probe labelling,[4],0.0258
same,log2 ratio of Biotin-Ahx-Ub-VS probe labelling,[5],-1.41 (active)
same,log2 ratio of Biotin-Ahx-Ub-VS probe labelling,[6],0.309
same,log2 ratio of Biotin-Ahx-Ub-VS probe labelling,[7],-0.0833
same,log2 ratio of Biotin-Ahx-Ub-VS probe labelling,[8],-0.131
same,log2 ratio of Biotin-Ahx-Ub-VS probe labelling,[9],-0.0773
same,log2 ratio of Biotin-Ahx-Ub-VS probe labelling,[10],-0.0789
